Values joined by “and” are separate entries in the source; they are usually repeats but may differ in a detail not shown here. Equal values may be shown once. The source holds several records for some structures; these can differ, active in one and inactive in another. Active and inactive are the calls of the source. The calls were made as follows: active = hit-call score of the fitted dose curve at least 0.9, where 1 is the maximum; inactive = score below 0.9.
Key:
[1] = target: Transcription factor E2F1 (Homo sapiens) (UniProt Q01094); test: ATG_E2F_CIS: Attagene CIS-FACTORIAL HepG2 Assay for human E2F Transcription Factor 1 (AID 2282935); conditions: HepG2 Attagene cis-reporter, E2F reporter RNA transcripts; actives raise or lower the signal
Transcription factor E2F1 (Homo sapiens), sequence (Q01094 whole entry, looked up): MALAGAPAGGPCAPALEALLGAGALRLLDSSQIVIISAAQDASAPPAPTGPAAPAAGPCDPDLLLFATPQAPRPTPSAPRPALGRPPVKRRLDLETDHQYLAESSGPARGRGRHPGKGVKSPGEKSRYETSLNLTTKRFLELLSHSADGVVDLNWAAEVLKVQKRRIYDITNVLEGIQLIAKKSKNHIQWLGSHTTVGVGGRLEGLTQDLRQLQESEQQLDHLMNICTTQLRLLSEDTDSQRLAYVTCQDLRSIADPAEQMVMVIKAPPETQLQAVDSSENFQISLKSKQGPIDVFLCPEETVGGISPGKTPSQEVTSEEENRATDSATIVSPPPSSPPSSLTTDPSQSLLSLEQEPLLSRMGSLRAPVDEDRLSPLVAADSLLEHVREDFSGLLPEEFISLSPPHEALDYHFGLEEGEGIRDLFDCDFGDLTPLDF
Summary of the method: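 In this cis-factorial format, endogenous factor activity drives transfected reporters in HepG2; transcripts collected at 24 h are quantified by fluorescence after RT-PCR and capillary separation.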

[2] = ATG_E_Box_CIS: Attagene CIS-FACTORIAL HepG2 Assay for human Enhancer Box (E-box) (AID 2282936); conditions: HepG2 E-box cis-reporter transcription, actives raise or lower the signal
Summary of the method: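 Measured 24 h post-dosing in HepG2 cells transfected with multiple cis-regulated reporter units, signal being reporter mRNA induction detected by fluorescent RT-PCR with capillary electrophoresis; gain or loss fitted against DMSO.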

[3] = ATG_M_61_CIS: Attagene CIS-FACTORIAL HepG2 Assay for M61 Transcription Factor (Internal Marker) (AID 2282937); conditions: HepG2 Attagene CIS-FACTORIAL M61 internal marker reporter; actives raise or lower the signal
Summary of the method: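 Using transiently transfected HepG2 liver cells, reporter transcript levels were assessed 24 h post-dosing by RT-PCR and capillary electrophoresis. Changes in either direction were fitted relative to DMSO controls.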

[4] = ATG_EGR_CIS: Attagene CIS-FACTORIAL HepG2 Assay for human Early Growth Response 1 (EGR1) (AID 2282938); conditions: HepG2 Attagene CIS-FACTORIAL EGR reporter mRNA; actives raise or lower the signal
Summary of the method: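 Fluorescent capillary-electrophoresis signal of reporter cDNA fragments serves as read-out. HepG2 cells bear transiently transfected cis-promoter reporter units and are exposed 24 h; gain- or loss-of-signal is fitted against DMSO.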

[5] = ATG_M_19_CIS: Attagene CIS-FACTORIAL HepG2 Assay for M19 Transcription Factor (Internal Marker) (AID 2282939); conditions: HepG2 Attagene CIS-FACTORIAL M19 internal marker reporter; actives raise or lower the signal
Summary of the method: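 Following a 24 h exposure, RNA from transfected HepG2 cells was reverse-transcribed, PCR-amplified with reporter-specific primers, end-labelled with 6-FAM and HpaI-digested before capillary separation. Values represent gain or loss versus DMSO.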

[6] = ATG_ERE_CIS: Attagene CIS-FACTORIAL HepG2 Assay for Estrogen Response Element (ERE) (AID 2282940); conditions: HepG2 ERE cis-reporter, Attagene RNA transcript; actives raise or lower the signal
Summary of the method: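 HepG2, transient cis-reporter units, 24 h exposure. RNA isolated, oligo(dT) RT, reporter-specific PCR, FAM extension, HpaI cut, CE detection. Gain/loss-of-signal vs DMSO.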

[7] = ATG_Ets_CIS: Attagene CIS-FACTORIAL HepG2 Assay for human Erythroblast Transformation Specific (ETS) (AID 2282941); conditions: HepG2 ETS cis-reporter transcription, actives raise or lower the signal
Summary of the method: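 Bidirectional fit versus DMSO of reporter mRNA signal, detected by RT-PCR and capillary electrophoresis in HepG2 cells transiently transfected with cis-element reporters and dosed 24 h.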

[8] = target: Hepatocyte nuclear factor 3-beta (Homo sapiens) (UniProt Q9Y261); test: ATG_FoxA2_CIS: Attagene CIS-FACTORIAL HepG2 Assay for human Forkhead box A2 (FOXA2) (AID 2282942); conditions: HepG2 cis-reporter transcription factor activity, 24 h; actives raise or lower the signal
Hepatocyte nuclear factor 3-beta (Homo sapiens), sequence (Q9Y261 whole entry, looked up, the tested form may be a part): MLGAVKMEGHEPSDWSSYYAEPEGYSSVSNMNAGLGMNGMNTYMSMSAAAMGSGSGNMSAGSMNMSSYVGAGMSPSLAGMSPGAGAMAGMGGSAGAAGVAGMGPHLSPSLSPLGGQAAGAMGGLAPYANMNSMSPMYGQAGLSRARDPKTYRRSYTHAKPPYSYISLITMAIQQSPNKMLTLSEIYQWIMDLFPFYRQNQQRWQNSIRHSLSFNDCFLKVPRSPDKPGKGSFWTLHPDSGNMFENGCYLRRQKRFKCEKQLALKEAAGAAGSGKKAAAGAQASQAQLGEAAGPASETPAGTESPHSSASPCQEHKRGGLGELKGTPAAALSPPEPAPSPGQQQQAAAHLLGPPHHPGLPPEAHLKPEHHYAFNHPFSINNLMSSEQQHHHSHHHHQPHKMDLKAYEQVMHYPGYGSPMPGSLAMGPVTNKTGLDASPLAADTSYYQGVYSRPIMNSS
Summary of the method: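 Fluorescence signal of reporter cDNA fragments, separated by capillary electrophoresis, reflects endogenous transcription factor activity in transfected HepG2 after 24 h. Both increases and decreases fitted against DMSO.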

[9] = ATG_FoxO_CIS: Attagene CIS-FACTORIAL HepG2 Assay for human Forkhead box O (FoxO) (AID 2282943); conditions: HepG2 Attagene cis-reporter, FoxO element, mRNA; actives raise or lower the signal
Summary of the method: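 24 h chemical exposure, HepG2 with transient cis-MRTU transfection. RNA extraction, oligo(dT) RT, reporter-specific PCR, primer-extension labelling, HpaI digestion, CE fragment analysis; bidirectional fit, DMSO baseline.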

[10] = ATG_GATA_CIS: Attagene CIS-FACTORIAL HepG2 Assay for human GATA Binding Protein (AID 2282944); conditions: HepG2 GATA cis-element reporter, Attagene multiplex mRNA; actives raise or lower the signal
Summary of the method: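 DMSO serves as negative control and baseline for bidirectional fitting of reporter mRNA changes. HepG2 cells bearing transiently transfected cis-promoter reporters were exposed 24 h; transcripts detected via RT-PCR and capillary electrophoresis.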

[11] = ATG_GLI_CIS: Attagene CIS-FACTORIAL HepG2 Assay for human Zinc Finger Protein GLI1 (AID 2282945); conditions: HepG2, Attagene cis-factorial reporter mRNA, GLI element; actives raise or lower the signal
Summary of the method: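 HepG2 cells transiently transfected with cis-promoter multiplexed reporter units report endogenous transcription factor activity. After 24 h chemical exposure, reporter mRNA was quantified by RT-PCR, 6-FAM labelling, HpaI digestion and capillary electrophoresis, with bidirectional fitting against DMSO.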

[12] = ATG_GRE_CIS: Attagene CIS-FACTORIAL HepG2 Assay for human Glucocorticoid Response Elements (GRE) (AID 2282947); conditions: HepG2 GRE cis-reporter, Attagene multiplex mRNA; actives raise or lower the signal
Summary of the method: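 HepG2, transient cis-reporter transfection, 24 h. Reporter mRNA: RT-PCR then CE, fluorescence. Fit both directions vs DMSO.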

[13] = ATG_ISRE_CIS: Attagene CIS-FACTORIAL HepG2 Assay for human Interferon Regulatory Factor 1 (IRF1) binding to an Interferon-Stimulated Response Element (ISRE) (AID 2282948); conditions: HepG2 ISRE cis-reporter (Attagene), mRNA transcription readout; actives raise or lower the signal
Summary of the method: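 Uses HepG2 liver cells transfected with cis-regulated reporters and measures mRNA 24 h post-dosing through RT-PCR, primer-extension labelling and capillary electrophoresis, with DMSO as negative control.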

[14] = ATG_M_32_CIS: Attagene CIS-FACTORIAL HepG2 Assay for M32 Transcription Factor (Internal Marker) (AID 2282949); conditions: HepG2 Attagene cis-factorial M32 reporter, mRNA; actives raise or lower the signal;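 also: background control marker of the multiplexed CIS panel rather than a real target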
Summary of the method: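 Using DMSO as baseline, bidirectional curve fits were applied to reporter mRNA signals. These came from transiently transfected HepG2 cells exposed for 24 h, with RNA analysed by RT-PCR, FAM primer extension, HpaI digestion and CE.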

[15] = ATG_M_06_CIS: Attagene CIS-FACTORIAL HepG2 Assay for M06 Transcription Factor (Internal Marker) (AID 2282950); conditions: HepG2 Attagene CIS-FACTORIAL M06 internal marker reporter; actives raise or lower the signal
Summary of the method: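 Fluorescence-labelled RT-PCR products from cis-promoter reporter units, cut with HpaI and resolved by capillary electrophoresis, give the signal. Cells are human HepG2, dosed for 24 h. Serves as background control, fitted relative to DMSO.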

[16] = target: Hepatocyte nuclear factor 6 (Homo sapiens) (UniProt Q9UBC0); test: ATG_HNF6_CIS: Attagene CIS-FACTORIAL HepG2 Assay for human Hepatocyte Nuclear Factor 6 (HNF6) (AID 2282952); conditions: HepG2 Attagene cis-factorial HNF6 reporter transcription; actives raise or lower the signal
Hepatocyte nuclear factor 6 (Homo sapiens), sequence (Q9UBC0 whole entry, looked up, the tested form may be a part): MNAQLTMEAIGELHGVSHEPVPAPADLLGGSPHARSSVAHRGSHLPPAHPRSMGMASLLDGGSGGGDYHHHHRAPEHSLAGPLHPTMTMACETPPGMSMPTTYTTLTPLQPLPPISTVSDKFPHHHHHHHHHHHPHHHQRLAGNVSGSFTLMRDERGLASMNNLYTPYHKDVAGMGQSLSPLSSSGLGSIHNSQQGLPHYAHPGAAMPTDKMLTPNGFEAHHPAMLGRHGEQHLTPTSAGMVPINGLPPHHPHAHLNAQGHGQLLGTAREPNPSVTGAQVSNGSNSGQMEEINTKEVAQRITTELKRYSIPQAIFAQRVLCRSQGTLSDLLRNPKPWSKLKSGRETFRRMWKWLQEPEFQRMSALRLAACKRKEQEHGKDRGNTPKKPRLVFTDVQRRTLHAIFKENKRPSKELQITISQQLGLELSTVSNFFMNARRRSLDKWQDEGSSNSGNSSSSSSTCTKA
Summary of the method: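 Using cis-element reporters in HepG2 liver cells, the assay tracks endogenous factor-driven transcription 24 h post-dosing. Signal comes from 6-FAM-labelled, HpaI-digested RT-PCR fragments, with gain or loss scored against DMSO.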

[17] = target: Heat shock factor protein 1 (Homo sapiens) (UniProt Q00613); test: ATG_HSE_CIS: Attagene CIS-FACTORIAL HepG2 Assay for human Heat Shock Transcription Factor 1 (HSE) (AID 2282953); conditions: HepG2 HSE cis-reporter, Attagene RNA transcription; actives raise or lower the signal
Heat shock factor protein 1 (Homo sapiens), sequence (Q00613 whole entry, looked up): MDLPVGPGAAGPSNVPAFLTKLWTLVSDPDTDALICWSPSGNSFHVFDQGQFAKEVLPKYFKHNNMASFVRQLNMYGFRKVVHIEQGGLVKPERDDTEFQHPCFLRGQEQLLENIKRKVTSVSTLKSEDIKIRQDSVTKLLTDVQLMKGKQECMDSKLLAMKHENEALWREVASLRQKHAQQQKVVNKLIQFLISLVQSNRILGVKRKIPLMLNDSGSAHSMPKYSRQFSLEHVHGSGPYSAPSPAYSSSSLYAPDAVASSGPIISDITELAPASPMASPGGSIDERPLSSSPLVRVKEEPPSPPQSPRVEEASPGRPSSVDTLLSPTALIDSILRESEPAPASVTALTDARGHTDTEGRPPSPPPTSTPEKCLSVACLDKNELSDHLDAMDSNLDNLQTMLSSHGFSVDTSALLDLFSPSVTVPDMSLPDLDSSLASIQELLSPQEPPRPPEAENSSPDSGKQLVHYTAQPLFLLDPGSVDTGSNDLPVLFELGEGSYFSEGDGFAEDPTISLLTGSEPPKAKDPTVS
Summary of the method: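 After a 24 h incubation with test chemical, transfected HepG2 cells were harvested for RNA; reporter transcripts were measured by RT-PCR and capillary electrophoresis. Values reflect gain or loss of signal relative to DMSO.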

[18] = ATG_MRE_CIS: Attagene CIS-FACTORIAL HepG2 Assay for human Metal Responsive Element (MRE) (AID 2282954); conditions: HepG2 MRE cis-reporter transcription, Attagene multiplex; actives raise or lower the signal
Summary of the method: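 Readout: capillary electrophoresis of 6-FAM-labelled, HpaI-digested RT-PCR reporter products. System: HepG2 cells carrying transient multiplexed cis reporters, dosed 24 h. Analysis: bidirectional fit, DMSO baseline.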

[19] = target: Bile acid receptor (Homo sapiens) (UniProt Q96RI1); test: ATG_IR1_CIS: Attagene CIS-FACTORIAL HepG2 Assay for human Nuclear Receptor Subfamily 1 Group H Member 4 (NR1H4), IR1 submotif (AID 2282946); conditions: IR1 reporter transcription, actives raise or lower the signal
Bile acid receptor (Homo sapiens), sequence (Q96RI1 whole entry, looked up): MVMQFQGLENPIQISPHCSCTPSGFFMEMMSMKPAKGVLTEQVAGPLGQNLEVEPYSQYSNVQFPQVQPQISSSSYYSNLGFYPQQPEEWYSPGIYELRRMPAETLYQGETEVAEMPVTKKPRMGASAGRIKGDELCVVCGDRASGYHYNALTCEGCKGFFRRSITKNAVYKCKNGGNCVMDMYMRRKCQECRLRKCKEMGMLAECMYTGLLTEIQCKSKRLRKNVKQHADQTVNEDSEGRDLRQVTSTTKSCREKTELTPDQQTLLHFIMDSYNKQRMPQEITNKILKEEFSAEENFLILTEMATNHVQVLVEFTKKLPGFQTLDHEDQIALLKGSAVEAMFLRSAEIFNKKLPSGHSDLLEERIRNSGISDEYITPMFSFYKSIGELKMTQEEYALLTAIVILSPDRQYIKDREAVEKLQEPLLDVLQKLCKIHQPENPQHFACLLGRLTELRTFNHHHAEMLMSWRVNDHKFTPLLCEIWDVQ
Summary of the method: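 Readout: reporter transcript levels by RT-PCR with fluorescent capillary electrophoresis, from HepG2 cells transiently transfected with multiplexed cis-regulated reporters and dosed 24 h. Gain- or loss-of-signal fitted versus DMSO negative control.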

[20] = target: Hypoxia-inducible factor 1-alpha (Homo sapiens) (UniProt Q16665); test: ATG_HIF1a_CIS: Attagene CIS-FACTORIAL HepG2 Assay for human Hypoxia Inducible Factor 1 (HIF1A) (AID 2282951); conditions: HepG2 Attagene cis-factorial HIF1a reporter transcription; actives raise or lower the signal
Hypoxia-inducible factor 1-alpha (Homo sapiens), sequence (Q16665 whole entry, looked up): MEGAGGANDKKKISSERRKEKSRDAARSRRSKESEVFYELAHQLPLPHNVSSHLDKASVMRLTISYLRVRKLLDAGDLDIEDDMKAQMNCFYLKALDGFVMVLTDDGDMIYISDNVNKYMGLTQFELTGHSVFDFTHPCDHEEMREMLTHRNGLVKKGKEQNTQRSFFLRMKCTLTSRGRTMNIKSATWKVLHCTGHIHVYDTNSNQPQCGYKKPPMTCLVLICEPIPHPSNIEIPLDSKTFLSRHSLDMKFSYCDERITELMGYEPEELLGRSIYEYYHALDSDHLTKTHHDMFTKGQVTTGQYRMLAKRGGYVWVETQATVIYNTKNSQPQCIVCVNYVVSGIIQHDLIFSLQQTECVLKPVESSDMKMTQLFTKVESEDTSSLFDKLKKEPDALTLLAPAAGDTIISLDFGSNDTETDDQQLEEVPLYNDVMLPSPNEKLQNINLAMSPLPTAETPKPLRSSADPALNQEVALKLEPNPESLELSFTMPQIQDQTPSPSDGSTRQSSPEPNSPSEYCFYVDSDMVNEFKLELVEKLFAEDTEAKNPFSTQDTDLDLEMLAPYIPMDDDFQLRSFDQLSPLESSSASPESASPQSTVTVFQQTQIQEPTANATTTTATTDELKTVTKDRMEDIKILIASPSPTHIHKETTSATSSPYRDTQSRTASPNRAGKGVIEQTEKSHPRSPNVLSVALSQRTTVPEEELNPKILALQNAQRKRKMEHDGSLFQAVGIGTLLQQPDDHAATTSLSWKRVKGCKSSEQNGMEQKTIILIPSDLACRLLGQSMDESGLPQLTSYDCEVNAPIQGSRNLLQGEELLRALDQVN
Summary of the method: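 Endogenous-TF cis reporter readout, human HepG2 cells, 24 h incubation; mRNA detected via RT-PCR and capillary electrophoresis fluorescence; DMSO-normalised bidirectional fitting.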

CCOCN(C(=O)CCl)c1c(C)cccc1CC
outcome [1]: inactive
outcome [2]: inactive
outcome [3]: inactive
outcome [4]: inactive
outcome [5]: inactive
outcome [6]: inactive
outcome [7]: inactive
outcome [8]: inactive
outcome [9]: inactive
outcome [10]: inactive
outcome [11]: inactive
outcome [12]: inactive
outcome [13]: inactive
outcome [14]: inactive
outcome [15]: inactive
outcome [16]: inactive
outcome [17]: inactive
outcome [18]: inactive

O=[N+]([O-])/N=C1\NCCN1Cc1ccc(Cl)nc1
outcome [1]: inactive
outcome [2]: inactive
outcome [3]: inactive
outcome [4]: inactive
outcome [5]: inactive
outcome [6]: inactive
outcome [7]: inactive
outcome [8]: inactive
outcome [9]: inactive
outcome [10]: inactive
outcome [11]: inactive
outcome [19]: inactive
outcome [12]: inactive
outcome [13]: inactive
outcome [14]: inactive
outcome [15]: inactive
outcome [16]: inactive
outcome [17]: inactive
outcome [18]: inactive

Oc1cc(Cl)ccc1Oc1ccc(Cl)cc1Cl
outcome [1]: inactive
AC50 [2]: 13.4 µM (active)
outcome [2]: inactive
outcome [3]: inactive
AC50 [4]: 11.3 µM (active) [middle of 4 runs]
outcome [4]: inactive
outcome [5]: inactive
outcome [8]: inactive
outcome [9]: inactive
AC50 [10]: 5.97 µM (active)
outcome [10]: inactive
outcome [11]: inactive
outcome [19]: inactive
AC50 [12]: 11.1 µM (active)
outcome [12]: inactive
AC50 [13]: 13.5 µM (active) [middle of 4 runs]
outcome [13]: inactive
outcome [14]: inactive
outcome [15]: inactive
outcome [16]: inactive
AC50 [17]: 17.4 µM (active) and 9.05 µM (active)
outcome [17]: inactive
AC50 [18]: 15.3 µM (active) [middle of 6 runs]
outcome [18]: inactive

CCC(C)(NC(=O)c1cc(Cl)c(C)c(Cl)c1)C(=O)CCl (stereo unspecified)
outcome [1]: inactive
outcome [2]: inactive
outcome [3]: inactive
outcome [4]: inactive
outcome [5]: inactive
outcome [6]: inactive
outcome [8]: inactive
outcome [9]: inactive
outcome [10]: inactive
outcome [11]: inactive
outcome [19]: inactive
outcome [12]: inactive
outcome [13]: inactive
outcome [14]: inactive
outcome [15]: inactive
outcome [16]: inactive
outcome [17]: inactive
outcome [18]: inactive

CCN(CC)C(=O)SCc1ccc(Cl)cc1
outcome [1]: inactive
outcome [2]: inactive
outcome [3]: inactive
AC50 [4]: 23.5 µM (active)
outcome [5]: inactive
outcome [6]: inactive
outcome [8]: inactive
outcome [9]: inactive
outcome [10]: inactive
outcome [11]: inactive
outcome [19]: inactive
outcome [12]: inactive
outcome [13]: inactive
outcome [14]: inactive
outcome [15]: inactive
outcome [20]: inactive
outcome [16]: inactive
outcome [17]: inactive
AC50 [18]: 65.9 µM (active)

CNC(=O)/C=C(\C)OP(=O)(OC)OC
outcome [1]: inactive
outcome [2]: inactive
outcome [3]: inactive
outcome [4]: inactive
outcome [5]: inactive
outcome [6]: inactive
outcome [8]: inactive
outcome [9]: inactive
outcome [10]: inactive
outcome [11]: inactive
outcome [19]: inactive
outcome [12]: inactive
outcome [13]: inactive
outcome [14]: inactive
outcome [15]: inactive
outcome [16]: inactive
outcome [17]: inactive
outcome [18]: inactive
